Screening data deposited in PubChem by National Center for Advancing Translational Sciences (NCATS).
The list is not random: actives were taken first. Their share in the collection is about 2.3%.
MARV entry inh: inhibitors of Marburg virus binding or cell entry; Marburg virus pseudotyped entry inhibition, cell reporter; Potency, µM (top dose mostly 37.8 µM), usual class: inhibitors; hit rate 1.8% among 300,000; AID 540276; calls by dose curve; tested in HEK293 cells
AMA1 RON2 block: disrupts binding of P. falciparum AMA1 to RON2. AID 720542. AlphaScreen AMA1-biotinylated RON2 peptide binding. hit rate 0.2% among 360,000. Potency, µM (doses to about 58.2 µM), most hits filed as inhibitors; also: nearly all actives have a fitted effect of over 45% in size
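AMA1 (3D7) with his tag at 25 nM final met compounds first, then biotinylated RON2 peptide at 25 nM; detection used donor plus acceptor beads, 10 µg/mL apiece, read by AlphaScreen after 30 min at room temperature.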
Lassa entry inh: blocks Lassa virus binding to or entry into cells; Lassa virus pseudotype entry inhibition, cell reporter; Potency, µM (titrated, usually from 37.9 µM), actives largely listed as inhibitors; hit rate 1.2% among 300,000; AID 540256; calls by dose curve; tested in HEK293 cells; also: nearly all actives have a fitted effect of over 50% in size
AmpC detergent: inhibitors of E. coli AmpC beta-lactamase with detergent; P00811; AmpC hydrolysis of nitrocefin, absorbance 480 nm, 0.01% Triton; Potency, µM (highest dose often 114 µM), hits mostly inhibitors; hit rate 0.041% among 370,000; AID 485294; also: nearly all actives have a fitted effect of over 25% in size
Target sequence (P00811 whole entry, looked up): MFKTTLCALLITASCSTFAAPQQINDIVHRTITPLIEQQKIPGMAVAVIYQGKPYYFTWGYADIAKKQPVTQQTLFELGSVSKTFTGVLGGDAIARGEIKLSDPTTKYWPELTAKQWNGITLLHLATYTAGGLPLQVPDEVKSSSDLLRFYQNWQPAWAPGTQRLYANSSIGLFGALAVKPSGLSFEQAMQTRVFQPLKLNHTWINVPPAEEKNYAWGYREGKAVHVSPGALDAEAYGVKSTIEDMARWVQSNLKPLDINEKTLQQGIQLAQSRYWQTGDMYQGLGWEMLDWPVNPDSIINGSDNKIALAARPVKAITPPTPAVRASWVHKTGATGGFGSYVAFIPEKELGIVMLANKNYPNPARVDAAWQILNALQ
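20 mM phosphate pH 7.0 + 0.01% (detergent screen) or 0.0001% Triton X-100; 5.3 nM AmpC reagent; cpd preinc 15 min RT; nitrocefin (800 uM stock) to start; A480 q20 s × 4 min; Activity was normalised to no-enzyme and no-compound control wells.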
AmpC no deterg: blocks E. coli AmpC beta-lactamase in detergent-free assay | P00811 | AmpC nitrocefin hydrolysis, absorbance 480 nm, 0.0001% Triton | Potency, µM (doses to about 57.1 µM), actives largely listed as inhibitors | hit rate 0.52% among 330,000 | AID 485341; also: nearly all actives have a fitted effect of over 20% in size
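AmpC (5.3 nM in the dispensed reagent) in 20 mM phosphate pH 7.0 with 0.01% (detergent screen) or 0.0001% Triton X-100 was preincubated with compounds for 15 min at room temperature. Nitrocefin was then added from an 800 uM solution, and hydrolysis was followed at 480 nm.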
A number is an active result; – = inactive; ? = inconclusive; · = no result shown; ! = repeats disagree; [ ] = dose if it differs, or a comment. Unless noted, calls follow the shape of the dose curve; as a rule, active = well fitted curve in the direction sought with a large enough effect; inconclusive = small, poorly fitted or top-dose-only effect, or another doubt; inactive = no such curve, though single readings can be large; an effect the other way counts as inactive or inconclusive.

SMILES | MARV entry inh | AMA1 RON2 block | Lassa entry inh | AmpC detergent | AmpC no deterg
Cc1cccc2c1-c1sc(C(=O)Nc3ccccc3N3CCN(C)CC3)cc1CO2 | 15.8µM | – | ? | – | –
CCOC(=O)c1sc(NC(=O)C2CC2)cc1C | · | – | · | – | –
CCCC[C@@H]1C[C@H]1C(=O)Nc1ccc(OC)c(OC)c1 | – | · | · | · | ·
COc1cccc(OC)c1C(=O)Nc1cc(C)nn1-c1nc2ccccc2[nH]1 | ? | – | 11.2µM | – | –[2.29 µM]
CCCCn1c(O)c(/C(CC)=N/N2CCCCC2c2cccnc2)c(=O)[nH]c1=S (stereo not given) | ? | – | ? | – | –
O=C(NN/C(=N/S(=O)(=O)c1ccc(Cl)cc1)c1ccccc1)c1ccc(O)cc1 | 20µM | – | ? | – | –
Ic1ccc(N2CCN(Cc3c[nH]c4ncccc34)CC2)cc1 | 11µM | – | ? | ? | –
Clc1ccc(-c2nc(-c3ccccn3)no2)cc1Cl | 2.91µM | – | ? | – | –
COc1ccc(CNCCC2(Cc3ccccc3)CC(C)N(C)CC2C)cc1OC (stereo not given) | · | – | · | – | –
CC(C)CC1C(C#N)=C(N)OC2=C1C(=O)CC(c1ccccc1)C2 (stereo not given) | · | – | · | ? | 28µM
Cc1ccc([C@H]2C[C@H](O)[C@@H](n3cc(-c4ccc(F)cc4)nn3)CN2C(=O)C2CCCCC2)cc1 | ? | – | · | · | ·
O=C(Cn1ncc(Cl)c(Cl)c1=O)N1CCN(S(=O)(=O)c2ccc3ccccc3c2)CC1 | 1.78µM | – | ? | – | –
O=C(Nc1ccc2nc(SCC(=O)N3CCOCC3)sc2c1)c1ccccc1Cl | – | · | – | – | ·
N#Cc1ccc2c(c1)C[C@]1(c3ccsc3)Oc3c(c(=O)oc4ccccc34)[C@H]2O1 | – | · | · | · | ·
CCn1ncc(Cl)c1C(=O)NC(C)c1ccccc1 (stereo not given) | – | – | – | – | 0.355µM
O=C(Nc1ccc(CN2CCCCC2)cc1)Nc1ccc(Br)cc1Cl | 10µM | – | ? | – | –
O=C(NCc1ccco1)/C(=C/c1ccc(C(F)(F)F)cc1)c1nc2ccccc2[nH]1 | – | – | ? | – | 18µM
CCCCN(C)C(=O)CS(=O)(=O)Cc1nc(-c2cccc(OC)c2)oc1C | · | – | · | ? | 11.2µM
CCCN1CCN(CCCNC(=O)c2cc3c(Cl)nc4ccccc4c3s2)CC1 | ? | · | – | – | ·
CN(C)CCNc1cc(-c2ccncc2)nc2ccccc12 | 6.3µM | – | – | – | –
O=C(c1ccc(F)cc1)C1CCN(CCn2c(=O)[nH]c3ccccc3c2=O)CC1 | 11µM | – | – | – | –
CCc1ccc2c(CN3CCN(Cc4ccccc4)CC3)cc(=O)oc2c1 | – | – | – | – | –
Cc1cccc(/C=C(\C(=O)O)c2ccc(S(=O)(=O)N3CCCC3)s2)c1 | – | – | – | · | 32µM
Cc1cc([N+](=O)[O-])nn1Cc1ccc(C(=O)N/N=C/c2ccc(F)cc2)cc1 | ? | – | – | – | –
O=C(CSc1ncnc2c1oc1ccccc12)Nc1nc2ccccc2s1 | · | – | · | ? | 0.79µM
SMILES | MARV entry inh | AMA1 RON2 block | Lassa entry inh | AmpC detergent | AmpC no deterg
CCCSc1nc2cc(OC)c(OC)cc2c(=N)n1CCCN1CCOCC1 | 14µM | – | ? | ? | –
CC(C)c1cnc2c(c1SCc1cccc(F)c1)c(=O)n(C)c(=O)n2C | · | · | – | – | ·
COc1cc(OC)cc(-n2c(=O)c3ccccc3n(Cc3ccccc3C#N)c2=O)c1 | ? | · | – | – | ·
Oc1ccc(C[C@H]2NCCc3cc(O)c(O)cc32)cc1O | 2.8µM | 2.5µM | ? | – | –
CC(C)CC(NC(=O)OCc1ccccc1)C(=O)NC(Cc1c[nH]c2ccccc12)C(=O)O (stereo not given) | · | – | · | · | ·
Cc1nn(C(C)C(=O)NCc2ccco2)c(C)c1[N+](=O)[O-] (stereo not given) | · | – | · | – | –
CC(C)=CCc1c(O)c(CC=C(C)C)c2c(c1O)C(=O)CC(c1ccc(O)cc1)O2 (stereo not given) | · | – | · | – | 14.1µM
COC(=O)Cc1ccc2sc(-c3ccccc3)nc2c1 | 8.2µM | – | ? | – | –
CCN1CCN(C2=C(NS(=O)(=O)c3ccc(C)cc3)C(=O)c3ccccc3C2=O)CC1 | · | – | · | – | –
Cc1ccoc1C(=O)Nc1ccc2ccccc2c1 | ? | – | 10µM | – | –
COc1cccc([C@@H]2Oc3ccc(Br)cc3C(=O)[C@@H]2OC(=O)Nc2cc(OC)c(OC)c(OC)c2)c1 | – | · | · | · | ·
CN1C(=O)c2ccc(C(=O)NC3CCCCC3)cc2C1=O | ? | – | – | – | –
Cc1ccccc1NC(=O)CN1C(=O)N/C(=C/c2cccn2-c2cccc(C(=O)O)c2)C1=O | – | · | · | · | ·
CCCC(=O)Nc1cccc(OCc2cc(=O)n3cccc(C)c3n2)c1 | · | · | – | – | ·
Fc1ccccc1SCc1nnc(-c2ccccc2Br)o1 | 5µM | – | ? | – | –
Cc1ccc2c(Cl)cc(Cl)c(O)c2n1 | 11.2µM | – | ? | · | ·
Cc1ccc(-c2noc(-c3nnn(CC(=O)Nc4cccc(C(F)(F)F)c4)c3N)n2)cc1 | · | · | – | – | ·
CC(C)CC(=O)NC(=S)Nc1cccc(NC(=O)c2ccccc2Cl)c1 | – | – | ? | – | –
CCc1ccc2c(CN3CCN(S(=O)(=O)c4cccs4)CC3)cc(=O)oc2c1 | ? | – | 2.5µM | – | –
CCCNC(=O)N1C2=NC(C(=O)OC)=C(C(=O)OC)[C@@H]3N(C)c4ccccc4[C@]23C[C@H]1C(=O)OC | – | · | · | · | ·
O=C(O)c1cccc(-c2nc3ccccc3[nH]2)c1 | 0.355µM | – | 1.41µM | ? | –
COc1ccc(OCC(=O)OCc2cc(=O)n3nc(C4CC4)sc3n2)cc1 | · | · | – | – | ·
COc1ccc2c(c1)Sc1ccccc1N2 | – | 16µM | – | ? | –
Cc1c(C(=O)OCCOc2ccccc2)[nH]c2c1C(=O)CCC2 | ? | – | 7.9µM | – | –
O=C(CCCc1ccccc1)Nc1ccc2c(c1)OCCO2 | ? | – | 8.9µM | – | –
SMILES | MARV entry inh | AMA1 RON2 block | Lassa entry inh | AmpC detergent | AmpC no deterg
COCC(=O)Nc1cc(C(=O)NCCc2ccccc2)ccc1Cl | ? | – | 10µM | – | –
COc1ccc(-c2cc(C(=O)Nc3cccc(S(=O)(=O)NCc4ccco4)c3)c3ccccc3n2)cc1OC | · | – | · | – | 2µM
CCSc1nnc(NC(=O)C(C)(C(F)(F)F)C(F)(F)F)s1 | ? | – | – | – | –
O=C(CNc1cc(S(=O)(=O)N2CCCC2)ccc1OCC(F)(F)F)Nc1cc(Cl)cc(Cl)c1 | · | · | · | – | –
Cc1ccccc1Nc1c(N)c(=O)oc2ccccc12 | – | – | – | – | 0.32µM
O=C(NCc1ccccc1Cl)NCc1noc2ccccc12 | · | · | – | – | ·
Cc1ccc(NC(=O)CSc2nn(-c3ccc(Cl)cc3)c(=S)s2)cc1S(=O)(=O)N(C)C | ? | – | 11µM | – | –
CCSc1nc2ccccc2n1CC(N)=O | – | – | – | ? | –
COc1ccc(CCNC(=O)Cc2c(C)c3c(cc(C)c4c(C)coc43)oc2=O)cc1OC | – | · | – | – | ·
COc1ccc(Nc2nc(N)nc(CCl)n2)cc1 | · | – | · | – | –
CCOc1ccccc1-c1noc(CCCC(=O)Nc2cccc(C(F)(F)F)c2)n1 | ? | · | – | – | ·
